Experimental data as given in PubChem BioAssay (EPA / NIEHS).
Inconclusive results are not listed. Active and inactive are the calls of the source. The calls were made as follows: active = hit-call score of the fitted dose curve at least 0.9, where 1 is the maximum; inconclusive = response in the unintended direction; inactive = score below 0.9.

molecular target: human Retinoic Acid Receptor beta (RARb), RARB (gene 5915) (UniProt P10826); experiment: ATG_RARb_TRANS: Attagene TRANS-FACTORIAL HepG2 Assay for human Retinoic Acid Receptor beta (AID 2283004)
Summary of the method: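 Transient transfection of HepG2 with multiple reporter units → chemical dosing, 24 h → total RNA isolation → RT with oligo(dT) → reporter-specific PCR, 6-FAM primer extension, HpaI digest → capillary electrophoresis. Positive direction vs DMSO control.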

Chain of human Retinoic Acid Receptor beta (RARb), RARB (gene 5915) (P10826 whole entry, looked up): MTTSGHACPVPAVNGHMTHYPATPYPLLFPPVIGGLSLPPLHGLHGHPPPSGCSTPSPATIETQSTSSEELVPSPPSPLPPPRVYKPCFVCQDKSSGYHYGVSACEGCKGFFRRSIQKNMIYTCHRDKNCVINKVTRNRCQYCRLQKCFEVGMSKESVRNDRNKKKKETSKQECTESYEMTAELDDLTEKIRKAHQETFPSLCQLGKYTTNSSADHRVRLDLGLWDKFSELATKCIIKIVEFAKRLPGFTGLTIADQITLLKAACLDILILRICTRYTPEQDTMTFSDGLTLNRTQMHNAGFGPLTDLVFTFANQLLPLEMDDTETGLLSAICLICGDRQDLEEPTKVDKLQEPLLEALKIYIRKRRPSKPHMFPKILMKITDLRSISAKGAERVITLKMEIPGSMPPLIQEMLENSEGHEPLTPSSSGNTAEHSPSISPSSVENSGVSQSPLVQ

SMILES | outcome
BrCCCCBr | inactive
CC(C)CC(C)(c1ccc(O)cc1)c1ccc(O)cc1 | inactive
FC(F)OCC(F)(F)C(F)(F)F | inactive
Cc1cc(-c2cc(C)c(N)c(C)c2)cc(C)c1N | inactive
c1ccc2c(c1)Oc1ccccc1O2 | inactive

molecular target: Retinoic acid receptor alpha (Homo sapiens) (UniProt P10276); experiment: ATG_RARa_TRANS: Attagene TRANS-FACTORIAL HepG2 Assay for human Retinoic Acid Receptor alpha (RARa) (AID 2283005)
Summary of the method: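 Reporter transcripts, measured by RT-PCR with fluorescent labeling and capillary electrophoresis after 24 h dosing, reflect activity of an exogenous human RARa–GAL4 fusion in transiently transfected HepG2. Fitted for increase relative to DMSO.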

Chain of Retinoic acid receptor alpha (Homo sapiens) (P10276 whole entry, looked up, the tested form may be a part): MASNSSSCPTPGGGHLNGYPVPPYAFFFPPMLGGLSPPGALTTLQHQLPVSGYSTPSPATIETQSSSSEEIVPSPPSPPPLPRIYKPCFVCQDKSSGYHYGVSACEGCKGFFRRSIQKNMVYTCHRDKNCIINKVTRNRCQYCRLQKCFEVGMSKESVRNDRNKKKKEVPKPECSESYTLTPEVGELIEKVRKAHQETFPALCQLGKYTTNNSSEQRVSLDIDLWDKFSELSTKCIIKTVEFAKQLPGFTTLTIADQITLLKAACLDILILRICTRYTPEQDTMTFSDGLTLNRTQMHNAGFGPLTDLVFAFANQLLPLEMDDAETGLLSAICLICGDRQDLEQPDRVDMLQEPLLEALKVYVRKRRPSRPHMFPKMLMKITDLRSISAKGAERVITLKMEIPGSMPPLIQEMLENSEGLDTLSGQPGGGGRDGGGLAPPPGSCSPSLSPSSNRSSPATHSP

SMILES | outcome
CCN(N=O)C(N)=O | inactive
O=CCCl | inactive
CCCCCCCCCCBr | inactive
Cc1cc(Cl)ccc1O | inactive
CC(C)C(C)(N)C#N (configuration not stated) | inactive
Cc1cc(-c2cc(C)c(N)c(C)c2)cc(C)c1N | inactive

molecular target: Peroxisome proliferator-activated receptor gamma (Homo sapiens) (UniProt P37231); experiment: ATG_PPARg_TRANS: Attagene TRANS-FACTORIAL HepG2 Assay for human Peroxisome Proliferator-activated Receptor-gamma (PPARg) (AID 2283007)
Summary of the method: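 Endpoint reflects upward reporter mRNA change versus DMSO controls. Setup: transiently transfected HepG2, GAL4-UAS reporters driven by chimeric NR-Gal4, 24 h incubation, RT-PCR with capillary electrophoresis read-out.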

Chain of Peroxisome proliferator-activated receptor gamma (Homo sapiens) (P37231 whole entry, looked up, the tested form may be a part): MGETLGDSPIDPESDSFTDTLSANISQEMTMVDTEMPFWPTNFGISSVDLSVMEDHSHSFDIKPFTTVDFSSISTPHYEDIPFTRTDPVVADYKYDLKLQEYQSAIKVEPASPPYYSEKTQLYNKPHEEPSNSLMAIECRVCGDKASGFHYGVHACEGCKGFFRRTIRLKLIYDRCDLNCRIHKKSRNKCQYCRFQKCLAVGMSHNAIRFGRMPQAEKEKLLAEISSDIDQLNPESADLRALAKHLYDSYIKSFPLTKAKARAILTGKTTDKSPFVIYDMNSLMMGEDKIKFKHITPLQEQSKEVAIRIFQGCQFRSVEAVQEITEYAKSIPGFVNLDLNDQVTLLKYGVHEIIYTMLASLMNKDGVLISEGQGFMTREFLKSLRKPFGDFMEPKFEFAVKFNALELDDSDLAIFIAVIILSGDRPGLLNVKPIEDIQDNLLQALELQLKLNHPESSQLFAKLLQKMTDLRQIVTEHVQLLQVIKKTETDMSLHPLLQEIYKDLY

SMILES | outcome | AC50
CCN(N=O)C(N)=O | inactive | –
O=CCCl | inactive | –
CCCCCCCCCCBr | – | 19.8 µM (active)
C=C(C)[C@@H]1CC=C(C=O)CC1 | – | 22.5 µM (active)
BrCC(Br)c1ccccc1 (configuration not stated) | inactive | –
Cc1cc(Cl)ccc1O | inactive | –
BrCCCCBr | inactive | –
Brc1c(Br)c(Br)c(Oc2c(Br)c(Br)c(Br)c(Br)c2Br)c(Br)c1Br | inactive | –
CC(C)(c1ccc(O)c(-c2ccccc2)c1)c1ccc(O)c(-c2ccccc2)c1 | – | 1.61 µM (active)
CN(N=O)C(N)=O | inactive | –
CCNc1nc(NCC)nc(SC)n1 | inactive | –
Clc1cnc(Oc2ccc(Oc3ncc(Cl)cc3Cl)cc2)c(Cl)c1 | – | 16.7 µM (active)
CCCCCCCCBr | inactive | –
Cc1cc(Cl)ccc1OCCCC(=O)O | – | 61.5 µM (active)
CCCCC(CC)C(=O)Cl (configuration not stated) | inactive | –
CCCCCCCCCCCCBr | – | 43.3 µM (active)
Nc1nc(=S)[nH][nH]1 | inactive | –
CCOP(=S)(OCC)O/N=C(\C#N)c1ccccc1 | – | 10.6 µM (active)
c1csc(-c2ccc(-c3cccs3)s2)c1 | – | 1.7 µM (active)
OC(c1ccc(Cl)cc1)(c1ccc(Cl)cc1)c1cccnc1 | inactive | –
CC(C)CC(C)(c1ccc(O)cc1)c1ccc(O)cc1 | – | 11.1 µM (active)
OCC(c1ccc(Cl)cc1)c1ccc(Cl)cc1 | – | 39.2 µM (active)
CC(=O)CN(CC(C)=O)N=O | inactive | –
CCC[CH2][Sn]([CH2]CCC)([CH2]CCC)[CH2]CCC | – | 3.29 µM (active)
Cc1cc(-c2cc(C)c(N)c(C)c2)cc(C)c1N | – | 36.3 µM (active)
CC(=O)C(F)(F)C(F)(F)F | inactive | –
Cc1ccc(CCl)cc1 | inactive | –
CC(F)(F)CC(F)(F)F | inactive | –
COC(F)(C(F)(F)C(F)(F)F)C(F)(C(F)(F)F)C(F)(F)F (configuration not stated) | inactive | –
COC(=O)Nc1cccc(OC(=O)Nc2cccc(C)c2)c1 | inactive | –

molecular target: Nuclear receptor subfamily 1 group I member 2 (Homo sapiens) (UniProt O75469); experiment: ATG_PXR_TRANS: Attagene TRANS-FACTORIAL HepG2 Assay for human Pregnane X Receptor (PXR) (AID 2283008)
Summary of the method: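 HepG2 cells transiently transfected with GAL4-UAS reporter units and PXR-Gal4 chimera, exposed 24 h. Reporter mRNA quantified by RT-PCR, fluorescent labelling, HpaI digestion and capillary electrophoresis; gain of signal vs DMSO.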

Chain of Nuclear receptor subfamily 1 group I member 2 (Homo sapiens) (O75469 whole entry, looked up, the tested form may be a part): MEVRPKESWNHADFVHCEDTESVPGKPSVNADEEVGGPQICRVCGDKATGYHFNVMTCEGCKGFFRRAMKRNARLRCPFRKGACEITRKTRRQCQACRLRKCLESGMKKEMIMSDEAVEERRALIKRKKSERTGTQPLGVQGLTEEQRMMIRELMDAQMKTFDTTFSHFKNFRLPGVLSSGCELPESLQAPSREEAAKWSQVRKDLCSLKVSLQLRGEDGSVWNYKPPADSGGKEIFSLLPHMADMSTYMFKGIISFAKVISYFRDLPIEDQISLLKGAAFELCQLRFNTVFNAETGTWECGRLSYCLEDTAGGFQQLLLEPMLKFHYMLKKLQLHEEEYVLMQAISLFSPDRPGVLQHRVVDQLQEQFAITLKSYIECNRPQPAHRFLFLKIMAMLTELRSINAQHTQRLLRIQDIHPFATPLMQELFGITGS

SMILES | outcome | AC50
Nc1ccc(-c2ccccc2)cc1 | inactive | –
CCN(N=O)C(N)=O | inactive | –
CCCCCCCCCCBr | inactive | –
Cc1cc(Cl)ccc1O | inactive | –
CC(C)(c1ccc(O)c(-c2ccccc2)c1)c1ccc(O)c(-c2ccccc2)c1 | – | 1.45 µM (active)
CN(N=O)C(N)=O | inactive | –
CCNc1nc(NCC)nc(SC)n1 | inactive | –
Brc1ccc(Oc2c(Br)cc(Br)cc2Br)c(Br)c1 | inactive | –
Clc1cnc(Oc2ccc(Oc3ncc(Cl)cc3Cl)cc2)c(Cl)c1 | – | 7.48 µM (active)
CCCCC(CC)C(=O)Cl (configuration not stated) | inactive | –
Nc1nc(=S)[nH][nH]1 | inactive | –
N#Cc1ccccc1N | inactive | –
N#Cc1ccccc1Cl | inactive | –
OC(c1ccc(Cl)cc1)(c1ccc(Cl)cc1)c1cccnc1 | inactive | –
CC(C)CC(C)(c1ccc(O)cc1)c1ccc(O)cc1 | – | 1.47 µM (active)
OCC(c1ccc(Cl)cc1)c1ccc(Cl)cc1 | – | 20.1 µM (active)
FC(F)OCC(F)(F)C(F)(F)F | inactive | –
CCC[CH2][Sn]([CH2]CCC)([CH2]CCC)[CH2]CCC | – | 9.24 µM (active)
Cc1cc(-c2cc(C)c(N)c(C)c2)cc(C)c1N | – | 27 µM (active)
CC(=O)C(F)(F)C(F)(F)F | inactive | –
COC(F)(C(F)(F)C(F)(F)F)C(F)(C(F)(F)F)C(F)(F)F (configuration not stated) | inactive | –
c1ccc2c(c1)Oc1ccccc1O2 | inactive | –
COC(=O)Nc1cccc(OC(=O)Nc2cccc(C)c2)c1 | inactive | –

molecular target: human Retinoic Acid Receptor gamma (RARg), RARG (gene 5916) (UniProt P13631); experiment: ATG_RARg_TRANS: Attagene TRANS-FACTORIAL HepG2 Assay for human Retinoic Acid Receptor gamma (RARg) (AID 2283009)
Summary of the method: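 HepG2 cells transiently transfected with multiplexed reporter units expressing chimeric RARg-GAL4 and GAL4-UAS-driven reporters; 24 h compound exposure. Reporter mRNA quantified by RT-PCR with fluorescent labelling and capillary electrophoresis; gain-of-signal fitted relative to DMSO baseline.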

Chain of human Retinoic Acid Receptor gamma (RARg), RARG (gene 5916) (P13631 whole entry, looked up, the tested form may be a part): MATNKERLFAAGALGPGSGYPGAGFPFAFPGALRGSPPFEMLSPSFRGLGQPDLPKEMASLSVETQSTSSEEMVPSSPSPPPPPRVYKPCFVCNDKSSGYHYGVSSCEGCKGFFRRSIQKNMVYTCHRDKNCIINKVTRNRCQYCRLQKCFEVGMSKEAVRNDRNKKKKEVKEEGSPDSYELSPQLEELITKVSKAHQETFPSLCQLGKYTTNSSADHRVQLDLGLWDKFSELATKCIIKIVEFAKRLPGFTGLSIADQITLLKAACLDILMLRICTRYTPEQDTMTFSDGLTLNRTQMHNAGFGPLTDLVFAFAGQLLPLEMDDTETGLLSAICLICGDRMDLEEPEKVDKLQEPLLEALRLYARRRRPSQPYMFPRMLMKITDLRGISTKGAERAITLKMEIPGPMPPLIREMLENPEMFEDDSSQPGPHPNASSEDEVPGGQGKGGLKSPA

SMILES | outcome
CN(C)[C@@H]1C(=O)C(C(N)=O)=C(O)[C@@]2(O)C(=O)C3=C(O)c4c(O)ccc(Cl)c4[C@@](C)(O)[C@H]3C[C@@H]12 | inactive
O=CCCl | inactive
Brc1c(Br)c(Br)c(Oc2c(Br)c(Br)c(Br)c(Br)c2Br)c(Br)c1Br | inactive
CC(C)(c1ccc(O)c(-c2ccccc2)c1)c1ccc(O)c(-c2ccccc2)c1 | inactive
CN(N=O)C(N)=O | inactive
CCNc1nc(NCC)nc(SC)n1 | inactive
Cc1cc(Cl)ccc1OCCCC(=O)O | inactive
c1csc(-c2ccc(-c3cccs3)s2)c1 | inactive
CC(C)CC(C)(c1ccc(O)cc1)c1ccc(O)cc1 | inactive
CCC[CH2][Sn]([CH2]CCC)([CH2]CCC)[CH2]CCC | inactive
Cc1cc(-c2cc(C)c(N)c(C)c2)cc(C)c1N | inactive
CC(F)(F)CC(F)(F)F | inactive
COC(F)(C(F)(F)C(F)(F)F)C(F)(C(F)(F)F)C(F)(F)F (configuration not stated) | inactive
